Our source for the Potency values is PubChem BioAssay (NCATS).

What all share (assay): qHTS profiling for inhibitors of Plasmodium falciparum proliferation (AID 504749); note: nearly all actives have a fitted effect of over 60% in size
Holding throughout (settings): P. falciparum in erythrocytes, SYBR Green DNA, 72 h; series mostly up to 28.7 µM

Assay [1] concerns CP238. Put shortly:
(§1)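 In a 72 h erythrocytic culture (37 C, humidified, 5% CO2) at 2.5% hematocrit and 0.3% starting parasitemia, compounds were tested; SYBR Green I in detergent lysis buffer stained parasite DNA overnight.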

For assay [2], the system named is CP247. Put shortly:
as §1

The test system of assay [3] is CP250. Put shortly: as §1
The subject of assay [4] is CP252. Put shortly: as §1
The test system of assay [5] is CP256. Put shortly: as §1
Assay [6] deals with CP260. Put shortly: as §1
Assay [7] concerns CP262. Put shortly:
as §1

In assay [8] the test system is CP265. Put shortly: as §1
For assay [9], the system named is CP266. Put shortly:
as §1

The test system of assay [10] is CP268. Put shortly: as §1
The subject of assay [11] is CP269. Put shortly: as §1
Assay [12] has as its system CP286. Put shortly:
as §1

Assay [13] has as its system CP291. Put shortly:
as §1

In assay [14] the test system is CP305. Put shortly: as §1
Assay [15] has as its system CP315. Put shortly:
as §1

For assay [16], the system named is CP325. Put shortly: as §1
The subject of assay [17] is CP329. Put shortly: as §1
The test system of assay [18] is CP335. Put shortly: as §1
In assay [19] the test system is DFO2036. Put shortly:
as §1

Assay [20] deals with CP297. Put shortly:
as §1

Results filed as inconclusive are left out. The source made the active and inactive calls. Calls come from the whole dose curve; as a rule, active = well fitted inhibition curve with a large enough effect; inconclusive = small, poorly fitted or top-dose-only effect; inactive = flat fitted curve, though single readings scatter.
Potency is the fitted concentration of half-maximal effect.

For the compound `O=C(O)c1ccccc1O`, the Potency entry in [1], in [2], in [3], in [4], in assay [5] and in [6] was “inactive” each time. For the same compound, the Potency entry in assay [7], in [8], in [9], in [10], in [11] and in assay [12] was “inactive” throughout. The Potency result in assay [13], in [14], in assay [15], in [16], in [17] and in assay [18] was “inactive” in each case. For the same compound, the Potency result in assay [19] is “inactive”.

As to `Cc1cc(C(C#N)c2ccc(Cl)cc2)c(Cl)cc1NC(=O)c1cc(I)cc(I)c1O` (configuration not stated), the Potency entry in [1], in [2], in [3], in [4], in [5] and in assay [6] was “inactive” each time. The Potency entry in assay [7], in assay [8], in [9], in assay [10], in assay [11] and in assay [12] was “inactive” throughout. Besides, the Potency entry in assay [13], in assay [20], in assay [14], in [16], in assay [17] and in assay [18] was “inactive” each time. For the same compound, in [19], the Potency entry is “inactive”.

For `Cn1c(=O)c2c(ncn2CC2OCCO2)n(C)c1=O`, the Potency entry in assay [1], in assay [2], in assay [3], in assay [4], in assay [5] and in [6] was “inactive” throughout. Further, the Potency entry in assay [7], in assay [8], in assay [9], in assay [10], in assay [11] and in assay [12] was “inactive” in each case. In addition, the Potency entry in assay [13], in assay [14], in assay [15], in [16], in assay [17] and in [18] was “inactive” throughout. The Potency result in assay [19] is “inactive”.

Consider `NC1CCN(c2cccc(Cl)n2)CC1`, for which the Potency entry in assay [1], in assay [2], in [3], in assay [4], in assay [5] and in assay [6] was “inactive” throughout. The Potency entry in [7], in assay [8], in assay [9], in [10], in assay [11] and in assay [12] was “inactive” in each case. The Potency entry in assay [13], in [14], in assay [15], in [16], in [17] and in assay [18] was “inactive” each time. Moreover, in assay [19], the Potency entry is “inactive”.

As to `CNC(=O)Oc1ccc2c(c1)[C@]1(C)CCN(C)[C@@H]1N2C`, the Potency in [1] is 1.78 µM (active); in assay [2], 1.58 µM (active); in assay [3], 1.58 µM (active); in [4], 1.78 µM (active); in assay [5], 2 µM (active); in assay [6], 8.91 µM (active). In addition, the Potency in assay [8] was 1.58 µM (active); in [12], 7.08 µM (active); in [18] it was 7.57 µM (active); in assay [19], 2.24 µM (active). Besides, the Potency result in assay [15] is “inactive”.

With `CCC(=O)Nc1ccc(O)cc1`, the Potency entry in assay [1], in assay [2], in assay [3], in [4], in assay [5] and in assay [6] was “inactive” throughout. For the same compound, the Potency entry in assay [7], in assay [8], in assay [9], in assay [10], in assay [11] and in [12] was “inactive” throughout. Further, the Potency result in [13], in assay [20], in assay [14], in assay [15], in [16] and in assay [17] was “inactive” in each case. In addition, the Potency entry in assay [18] and in [19] was “inactive” throughout.

As for `CCCn1cnc2c1c(=O)n(CCCCC(C)=O)c(=O)n2C`, the Potency result in [1], in assay [2], in assay [3], in assay [4], in [5] and in assay [6] was “inactive” each time. Also, the Potency entry in [7], in assay [8], in assay [9], in [10], in assay [12] and in assay [13] was “inactive” throughout. In addition, the Potency entry in assay [20], in assay [14], in assay [15], in [16], in [17] and in assay [18] was “inactive” throughout. Further, the Potency entry in assay [19] is “inactive”.

In the case of `CCCCCCCCCCCCCCCCCCOCC(O)CO` (configuration not stated), the Potency result in [1], in [2], in assay [3], in assay [4], in assay [5] and in assay [6] was “inactive” throughout. For the same compound, the Potency result in assay [7], in [8], in assay [9], in assay [10], in assay [11] and in [12] was “inactive” each time. Besides, the Potency result in [13], in assay [20], in assay [14], in [15], in [16] and in [17] was “inactive” throughout. For the same compound, the Potency result in [19] is “inactive”.

Consider `CC1=C(/C=C/C(C)=C/C=C/C(C)=C/C(=O)O)C(C)(C)CCC1`, for which the Potency entry in [1], in assay [2], in assay [3], in assay [4], in assay [5] and in assay [6] was “inactive” each time. The Potency entry in assay [7], in [8], in assay [9], in [10], in assay [11] and in [12] was “inactive” each time. Moreover, the Potency entry in [13], in [14], in [15], in assay [16], in assay [17] and in [18] was “inactive” in each case. Moreover, the Potency entry in assay [19] is “inactive”.

With `O=C(O)c1ccccn1`, the Potency entry in [1], in assay [2], in assay [3], in assay [4], in assay [5] and in assay [6] was “inactive” throughout. Also, the Potency result in assay [7], in assay [8], in assay [9], in [10], in assay [11] and in [12] was “inactive” throughout. For the same compound, the Potency entry in [13], in [20], in assay [14], in assay [15], in [16] and in assay [17] was “inactive” in each case. Besides, the Potency entry in assay [19] was “inactive”.

On to `CCCCN(CCCC)CCCOC(=O)c1ccc(N)cc1`, for which the Potency result in [1], in assay [2], in assay [3], in assay [4], in [5] and in assay [6] was “inactive” each time. Also, the Potency entry in assay [7], in assay [9], in assay [10], in assay [11], in assay [12] and in assay [13] was “inactive” throughout. Besides, the Potency entry in [20], in assay [14], in [15], in assay [16], in assay [17] and in assay [18] was “inactive” in each case. For the same compound, in [19], the Potency entry was “inactive”.

As to `CCCOC(=O)c1ccccc1`, the Potency result in [1], in [2], in [3], in assay [4], in assay [5] and in assay [6] was “inactive” in each case. For the same compound, the Potency entry in [8], in assay [9], in assay [10], in assay [11], in assay [12] and in assay [13] was “inactive” throughout. The Potency entry in assay [20], in assay [14], in assay [15], in assay [16], in assay [17] and in assay [18] was “inactive” each time. Also, the Potency result in [19] is “inactive”.

Consider `O=C1NC(=O)[C@@]2(CCOc3ccc(F)cc32)N1`, for which the Potency result in [1], in assay [2], in [3], in [4], in [5] and in assay [6] was “inactive” in each case. In addition, the Potency result in assay [7], in assay [8], in assay [10], in assay [11], in assay [12] and in assay [13] was “inactive” throughout. The Potency result in assay [20], in [14], in assay [15], in assay [16], in [17] and in assay [18] was “inactive” each time. Besides, the Potency entry in assay [19] is “inactive”.

With `CCN(CC)CCNC(=O)c1c(C)[nH]c(/C=C2\C(=O)Nc3ccc(F)cc32)c1C`, the Potency in assay [1] was 7.94 µM (active); in assay [2], 10 µM (active); in assay [3] it was 14.1 µM (active); in [4], 7.94 µM (active); in assay [5], 11.2 µM (active); in [6], 7.08 µM (active). For the same compound, the Potency in assay [11] is 5.36 µM (active); in assay [12], 11.2 µM (active); in [15] it was 10.7 µM (active); in assay [17] it was 12 µM (active); in assay [18], 12 µM (active); in [19], 8.91 µM (active).
